{"source": "PubChem BioAssay", "note": "The source made the active and inactive calls.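 The calls were made as follows: active = viability increase at or above a cutoff of the median across tested compounds plus 3 SD (cut at about 8.5% in these data, passing the limit was not always enough); inconclusive = some gains above the cutoff, reason not given; inactive = the rest.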"}
{"experiment": "doxorubicin toxicity protection in MRP-1 cells – H69AR cells, CellTiter-Glo, duplicate, MRP-1 activator project, pilot screen (AID 807);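 also: compound pretreatment 18-22 h then 72 h combined with doxorubicin; 0% = doxorubicin alone and 100% = vehicle without doxorubicin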", "settings": "H69AR viability with doxorubicin, CellTiter-Glo luminescence; at 10 µM; hits give high values"}
{"smiles": "c1ccc(Cn2nnc3c(N4CCOCC4)ncnc32)cc1", "viability increase": "-1.15% (inactive)"}
{"smiles": "CCN(CC)S(=O)(=O)c1ccc(-c2nnco2)cc1", "viability increase": "-0.57% (inactive)"}
{"smiles": "Cc1ccc2nc(NC(=O)CCNS(=O)(=O)c3cccs3)sc2c1", "viability increase": "3.2% (inactive)"}
{"smiles": "Cn1c(=O)c2c(SCc3cccnc3)nc(CC(C)(C)C)nc2n(C)c1=O", "viability increase": "-6.27% (inactive)"}
{"smiles": "Cc1c(Nc2nc3ccccc3nc2N2CCN(c3ccccc3)CC2)c(=O)n(-c2ccccc2)n1C", "viability increase": "-4.8% (inactive)"}
{"smiles": "CC(C)N(Cc1nc(-c2ccc(Cl)cc2)no1)C(=O)CCCN1C(=O)c2ccccc2C1=O", "viability increase": "5.41% (inactive)"}
{"smiles": "COc1ccc(-c2nc(CSCC(=O)N3CCC(C(N)=O)CC3)c(C)o2)cc1OC", "viability increase": "-0.52% (inactive)"}
{"smiles": "COc1ccc(N(CC(=O)NCc2cccnc2)S(=O)(=O)c2c(C)nn(C)c2C)cc1", "viability increase": "-1.49% (inactive)"}
{"smiles": "O=C(NC1CCCCC1)C1CC(=O)N(c2ccc(Cl)cc2)C1", "note": "(stereo unspecified)", "viability increase": "-0.58% (inactive)"}
{"smiles": "COc1cc(C(=O)NCc2ccco2)c(Br)c(OC)c1OC", "viability increase": "-4.68% (inactive)"}
{"smiles": "COC(=O)C1C(O)=C(C(C)=N)C(=O)CC1(C)C", "note": "(stereo unspecified)", "viability increase": "-0.83% (inactive)"}
{"smiles": "Cn1c(SCC(=O)Nc2ccccc2F)nnc1-c1cccnc1", "viability increase": "-0.11% (inactive)"}
{"smiles": "O=C(CCCC(=O)NCC1CCCO1)NCC1CCCO1", "note": "(stereo unspecified)", "viability increase": "-1.38% (inactive)"}
{"smiles": "O=c1[nH]c(NCCCO)nc2c1C1(CCCC1)Cc1ccccc1-2", "viability increase": "-0.94% (inactive)"}
{"smiles": "Fc1ccc(Cc2nnc(-c3cccs3)o2)cc1", "viability increase": "0.11% (inactive)"}
{"smiles": "Cc1ccc(Cn2nnc3c(=O)n(Cc4ccccc4C)cnc32)cc1", "viability increase": "-2.98% (inactive)"}
